The source made the active and inactive calls. Where a call stands in place of a potency, no number is given. Calls come from the whole dose curve; as a rule, active = well fitted curve in the direction sought with a large enough effect in the repeat runs; inconclusive = weak or mixed curves; inactive = flat fitted curve, though single readings scatter.
Test: qHTS assay to test for compound auto fluorescence at 460 nm (blue) in HEK293 cell free culture (AID 720681)
Conditions: cell-free medium, autofluorescence 405/460 nm (blue); series mostly up to 91.3 µM
Excerpt: U.S. Tox21 Program National Center for Advancing Translational Sciences [NCATS] NIH Chemical Genomics Center [NCGC] U.S. Environmental Protection Agency [EPA] National Institutes of Environmental Health Sciences [NIEHS] National Toxicology Program [NTP] U.S. Food and Drug Administration [FDA] Tox21 Assay Overview: Compound auto fluorescence often interferes with screening of the compound library against various biological targets and signaling pathways. Some of these compounds may have fluorophoric properties. Such properties may interfere with the assay outputs resulting in false positives and/or negatives. To decrease such complications and ensure the compound activities are relevant in terms of biological response, the Tox21 10K compound library was screened for auto fluorescence. From the fluorophores used as reporter signals in our screening assays, the auto fluorescence equivalencies of compounds against three fluorophores have been evaluated: Triamterene, Fluorescein and Rose Bengal sodium for blue, green and red fluorescence, respectively. The fluorescence intensities were measured using Excitation/Emission wavelengths at 405/460nm, 485/535nm and 540/590nm for blue, green and red labels, respectively. This assay includes the blue fluorescence data.
Tox21 Assay Protocol Summary: 5 uL of culture medium (DMEM containing 10% FBS) per well was dispensed into black wall/clear bottom 1536-well plates using a Multidrop Combi Dispenser (ThermoFisher Scientific, Waltham, MA). After 23 nL compound or DMSO vehicle was transferred into assay plate by a pintool work station (Kalypsys, San Diego, CA), fluorescence intensities in the assay plates were measured by an Envision (PerkinElmer, Shelton, CT) plate reader using three labels for measuring blue, green and red fluorescence at […] 460, 535 and 590nm respectively.
For `COc1cccc2c1C(=O)c1c(O)c3c(c(O)c1C2=O)C[C@@](O)(C(C)=O)C[C@@H]3O[C@H]1C[C@H](N)[C@H](O)[C@H](C)O1`, the Potency was “inactive”. For `Cc1cc(-n2nc3ccc(Cl)cc3n2)c(O)c(C(C)(C)C)c1`, the Potency was “inactive”. With `O=C1NC(=O)[C@@H]2CC=CC[C@H]12` the Potency was “inactive”. With `c1ccsc1` the Potency was “inactive”. In the case of `Cc1c2ccccc2c(C)c2c1ccc1ccccc12`, the Potency is reported as “inactive”. In the case of `O=C1OC2(c3ccc(O)cc3Oc3cc(O)ccc32)c2ccc(N=C=S)cc21`, the Potency is reported as “inactive”. With `Cc1nc2n(c(=O)c1CCN1CCC(c3noc4cc(F)ccc34)CC1)CCCC2` the Potency was “inactive”. With `O=S(=O)(O)c1ccc(Nc2nc(Nc3ccc(/C=C/c4ccc(Nc5nc(Nc6ccc(S(=O)(=O)O)cc6)nc(N(CCO)CCO)n5)cc4S(=O)(=O)O)c(S(=O)(=O)O)c3)nc(N(CCO)CCO)n2)cc1` the Potency was 25.1 µM (active). In the case of `CN(C)Cc1cc(C(C)(C)C)c(O)c(C(C)(C)C)c1`, the Potency is reported as “inactive”. In the case of `COc1c(C)c2c(c(O)c1C/C=C(\C)CCC(=O)OCCN1CCOCC1)C(=O)OC2`, the Potency is reported as “inactive”. In the case of `Nc1nc(-c2ccccc2)cs1`, the Potency is reported as “inactive”. With `CC(C)(c1cc(Br)c(OCC(Br)CBr)c(Br)c1)c1cc(Br)c(OCC(Br)CBr)c(Br)c1` (stereo not given) the Potency was “inactive”. For `O=[N+]([O-])c1ccc(F)c(Cl)c1`, the Potency was “inactive”. With `CN(C)C(=O)COC(=O)Cc1ccc(OC(=O)c2ccc(N=C(N)N)cc2)cc1` the Potency was “inactive”. In the case of `Nc1ccc(C(=O)O)c(O)c1`, the Potency is reported as “inactive”. For `CCC(=O)C(=O)CC`, the Potency was “inactive”. For `Nc1ccc(Oc2ccc(Cl)cc2)cc1`, the Potency was “inactive”. In the case of `Cc1ccc(N/N=c2\c(=O)cc/c(=N\Nc3ccc(S(=O)(=O)O)cc3)c2=O)c(C)c1`, the Potency is reported as “inactive”. For `Oc1cc(Cl)cc(Cl)c1Cl`, the Potency was “inactive”. In the case of `Cc1c(C)c2c(c(C)c1OC(=O)c1cccnc1)CC[C@@](C)(CCC[C@H](C)CCC[C@H](C)CCCC(C)C)O2`, the Potency is reported as “inactive”. In the case of `CC(C)CCOC(=O)/C=C/c1ccccc1`, the Potency is reported as “inactive”. In the case of `O=C(O)CN(CCN(CC(=O)O)CC(=O)O)CC(=O)O`, the Potency is reported as “inactive”. For `[Cl][Pt-2]([Cl])([Cl])[Cl]`, the Potency was “inactive”. For `CCCCCC(C)OC(=O)COc1ccc(Cl)c2cccnc12` (stereo not given), the Potency was “inactive”. In the case of `CCCC[P+](C)(CCCC)CCCC`, the Potency is reported as “inactive”. In the case of `C=CCn1c(=O)n(CC=C)c(=O)n(CC=C)c1=O`, the Potency is reported as “inactive”. With `O=C(O)c1cc(=O)c2ccccc2o1` the Potency was “inactive”. In the case of `CC1=Nc2ccccc2C1(C)C`, the Potency is reported as “inactive”. In the case of `NC(=O)c1cccc([N+](=O)[O-])c1`, the Potency is reported as “inactive”. For `Cc1ccc(O)c(N)c1`, the Potency was “inactive”. For `c1ccc(SSc2ccccc2)cc1`, the Potency was “inactive”. With `CCOc1ccc2ccccc2c1C(=O)N[C@@H]1C(=O)N2[C@@H]1SC(C)(C)[C@@H]2C(=O)O` the fluorescence, % of fluorescent control was 0.309% [at 18.6 µM] (inactive). In the case of `CN(C)c1ccc(C(=C2C=CC(=[N+](C)C)C=C2)c2ccc(N(C)C)cc2)cc1`, the Potency is reported as “inactive”. With `CNc1ccc([N+](=O)[O-])cc1` the Potency was “inactive”. For `Clc1sc(Cl)c(Cl)c1Cl`, the Potency was “inactive”. In the case of `C=CC(C)(CCC=C(C)C)OC=O` (stereo not given), the Potency is reported as “inactive”. In the case of `CCCCN(CCCC)CC(O)c1cc(Cl)cc2c1-c1ccc(Cl)cc1/C2=C/c1ccc(Cl)cc1` (stereo not given), the Potency is reported as “inactive”. With `CCC(COC(=O)CCS)(COC(=O)CCS)COC(=O)CCS` the Potency was “inactive”. For `CCOC(=O)Cn1cccc1-c1nc(-c2ccc(OC)cc2)c(-c2ccc(OC)cc2)s1`, the Potency was “inactive”. With `CC(CCc1ccccc1)NCC(O)c1ccc(O)c(C(N)=O)c1` (stereo not given) the Potency was “inactive”.

— PubChem BioAssay (Tox21)
Potency is the fitted concentration of half-maximal effect.
